# Experimental data reported in PubChem BioAssay AID1159580 (chemical genetic matrix, 2015).
# Among all 5,500 compounds or so, about 2,000 (36%) were called active. Roughly 18% stayed inconclusive and do not appear here. This is one part of the list. Values without a mark were called inactive. No stated cut-off is given here; in the data, active means normalized growth mostly below about 0.91 (no sharp cut-off); inconclusive means no clear call, values can overlap the other calls; inactive means mostly above about 0.92.
# Assay: chemical genetic growth profiling, strain panel (AID 1159580);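 further: tested at 20 µM; growth read once vehicle control cultures reached saturation at 30 °C; 1 = growth at the plate median or of vehicle wells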
# Conditions: growth OD
structure (smiles),measurement,setting,value
O=c1c(O)c(-c2ccccc2)oc2cc(O)ccc12,normalized growth,"S. cerevisiae deletion strains, locus YKL009W, strain mrt4, stronger effect = lower value",0.932
same,normalized growth,"S. cerevisiae deletion strains, locus YKL068W, stronger effect = lower value",0.948
same,normalized growth,"S. cerevisiae deletion strains, locus YKL085W, strain MDH1 (second series), stronger effect = lower value",0.911 (active)
same,normalized growth,"S. cerevisiae deletion strains, locus YKL085W, strain MDH1, stronger effect = lower value",0.911 (active)
same,normalized growth,"S. cerevisiae deletion strains, locus YKL160W, strain elf1, stronger effect = lower value",0.772 (active)
same,normalized growth,"S. cerevisiae deletion strains, locus YKL190W, strain CNB1, stronger effect = lower value",0.4 (active)
same,normalized growth,"S. cerevisiae deletion strains, locus YKR001C, strain vps1, stronger effect = lower value",0.708 (active)
same,normalized growth,"S. cerevisiae deletion strains, locus YKR026C, strain gcn3, stronger effect = lower value",0.879 (active)
same,normalized growth,"S. cerevisiae deletion strains, locus YKR091W, strain srl3, stronger effect = lower value",0.834 (active)
same,normalized growth,"S. cerevisiae deletion strains, locus YLL001W, strain dnm1, stronger effect = lower value",0.827 (active)
same,normalized growth,"S. cerevisiae deletion strains, locus YLL026W, stronger effect = lower value",0.558 (active)
same,normalized growth,"S. cerevisiae deletion strains, locus YLL041C, strain sdh2, stronger effect = lower value",0.85 (active)
same,normalized growth,"S. cerevisiae deletion strains, locus YLR027C, strain aat2, stronger effect = lower value",0.701 (active)
same,normalized growth,"S. cerevisiae deletion strains, locus YLR039C, strain RIC1, stronger effect = lower value",0.236 (active)
same,normalized growth,"S. cerevisiae deletion strains, locus YLR058C, strain SHM2, stronger effect = lower value",0.514 (active)
same,normalized growth,"S. cerevisiae deletion strains, locus YLR102C, strain apc9, stronger effect = lower value",0.935
same,normalized growth,"S. cerevisiae deletion strains, locus YLR113W, strain HOG1, stronger effect = lower value",1
same,normalized growth,"S. cerevisiae deletion strains, locus YLR221C, strain rsa3, stronger effect = lower value",0.759 (active)
same,normalized growth,"S. cerevisiae deletion strains, locus YLR258W, strain gsy2, stronger effect = lower value",0.699 (active)
same,normalized growth,"S. cerevisiae deletion strains, locus YLR262C, strain YPT6 (second series), stronger effect = lower value",0.341 (active)
same,normalized growth,"S. cerevisiae deletion strains, locus YLR262C, strain YPT6, stronger effect = lower value",0.263 (active)
same,normalized growth,"S. cerevisiae deletion strains, locus YLR268W, strain sec22, stronger effect = lower value",0.62 (active)
same,normalized growth,"S. cerevisiae deletion strains, locus YLR320W, strain mms22, stronger effect = lower value",0.674 (active)
same,normalized growth,"S. cerevisiae deletion strains, locus YLR330W, strain CHS5, stronger effect = lower value",0.663 (active)
same,normalized growth,"S. cerevisiae deletion strains, locus YLR342W, strain FKS1 (second series), stronger effect = lower value",0.51 (active)
same,normalized growth,"S. cerevisiae deletion strains, locus YLR342W, strain FKS1, stronger effect = lower value",0.765 (active)
same,normalized growth,"S. cerevisiae deletion strains, locus YLR357W, strain rsc2, stronger effect = lower value",0.717 (active)
same,normalized growth,"S. cerevisiae deletion strains, locus YLR370C, strain arc18, stronger effect = lower value",0.738 (active)
same,normalized growth,"S. cerevisiae deletion strains, locus YLR371W, strain rom2, stronger effect = lower value",0.636 (active)
same,normalized growth,"S. cerevisiae deletion strains, locus YLR384C, strain iki3, stronger effect = lower value",0.906 (active)
same,normalized growth,"S. cerevisiae deletion strains, locus YLR418C, strain cdc73, stronger effect = lower value",0.357 (active)
same,normalized growth,"S. cerevisiae deletion strains, locus YML016C, strain PPZ1, stronger effect = lower value",0.455 (active)
same,normalized growth,"S. cerevisiae deletion strains, locus YML032C, strain rad52, stronger effect = lower value",0.872 (active)
same,normalized growth,"S. cerevisiae deletion strains, locus YML120C, strain ndi1, stronger effect = lower value",0.887 (active)
same,normalized growth,"S. cerevisiae deletion strains, locus YML124C, strain tub3, stronger effect = lower value",0.827 (active)
same,normalized growth,"S. cerevisiae deletion strains, locus YMR058W, strain fet3, stronger effect = lower value",0.104 (active)
same,normalized growth,"S. cerevisiae deletion strains, locus YMR078C, strain ctf18, stronger effect = lower value",0.909 (active)
same,normalized growth,"S. cerevisiae deletion strains, locus YMR125W, strain sto1, stronger effect = lower value",0.929
same,normalized growth,"S. cerevisiae deletion strains, locus YMR129W, stronger effect = lower value",0.838 (active)
same,normalized growth,"S. cerevisiae deletion strains, locus YMR205C, strain PFK2, stronger effect = lower value",0.639 (active)
same,normalized growth,"S. cerevisiae deletion strains, locus YMR223W, strain ubp8, stronger effect = lower value",0.685 (active)
same,normalized growth,"S. cerevisiae deletion strains, locus YMR231W, strain pep5, stronger effect = lower value",0.336 (active)
same,normalized growth,"S. cerevisiae deletion strains, locus YMR307W, strain GAS1, stronger effect = lower value",0.328 (active)
same,normalized growth,"S. cerevisiae deletion strains, locus YNL067W, strain RPL9B, stronger effect = lower value",0.496 (active)
same,normalized growth,"S. cerevisiae deletion strains, locus YNL071W, strain lat1, stronger effect = lower value",0.709 (active)
same,normalized growth,"S. cerevisiae deletion strains, locus YNL128W, strain TEP1, stronger effect = lower value",0.319 (active)
same,normalized growth,"S. cerevisiae deletion strains, locus YNL153C, strain GIM3, stronger effect = lower value",0.577 (active)
same,normalized growth,"S. cerevisiae deletion strains, locus YNL183C, strain NPR1, stronger effect = lower value",0.98
same,normalized growth,"S. cerevisiae deletion strains, locus YNL209W, strain ssb2, stronger effect = lower value",0.335 (active)
same,normalized growth,"S. cerevisiae deletion strains, locus YNL233W, strain BNI4, stronger effect = lower value",0.479 (active)
same,normalized growth,"S. cerevisiae deletion strains, locus YNL248C, strain rpa49, stronger effect = lower value",0.859 (active)
same,normalized growth,"S. cerevisiae deletion strains, locus YNL250W, strain rad50, stronger effect = lower value",0.927
same,normalized growth,"S. cerevisiae deletion strains, locus YNL271C, strain bni1, stronger effect = lower value",0.858 (active)
same,normalized growth,"S. cerevisiae deletion strains, locus YNL298W, strain CLA4, stronger effect = lower value",0.914
same,normalized growth,"S. cerevisiae deletion strains, locus YNL307C, strain MCK1, stronger effect = lower value",0.745 (active)
same,normalized growth,"S. cerevisiae deletion strains, locus YNL322C, strain KRE1 (second series), stronger effect = lower value",0.971
same,normalized growth,"S. cerevisiae deletion strains, locus YNL322C, strain KRE1, stronger effect = lower value",0.415 (active)
same,normalized growth,"S. cerevisiae deletion strains, locus YNR049C, strain mso1, stronger effect = lower value",0.895 (active)
same,normalized growth,"S. cerevisiae deletion strains, locus YNR052C, strain pop2, stronger effect = lower value",0.713 (active)
same,normalized growth,"S. cerevisiae deletion strains, locus YOL006C, strain TOP1, stronger effect = lower value",0.167 (active)
same,normalized growth,"S. cerevisiae deletion strains, locus YOL012C, strain htz1",0.446
same,normalized growth,"S. cerevisiae deletion strains, locus YOL147C, strain pex11, stronger effect = lower value",0.914 (active)
same,normalized growth,"S. cerevisiae deletion strains, locus YOR001W, strain rrp6, stronger effect = lower value",0.873 (active)
same,normalized growth,"S. cerevisiae deletion strains, locus YOR061W, strain CKA2, stronger effect = lower value",0.682 (active)
same,normalized growth,"S. cerevisiae deletion strains, locus YOR069W, strain VPS5, stronger effect = lower value",0.614 (active)
same,normalized growth,"S. cerevisiae deletion strains, locus YOR070C, strain gyp1, stronger effect = lower value",0.739 (active)
same,normalized growth,"S. cerevisiae deletion strains, locus YOR080W, strain dia2, stronger effect = lower value",0.777 (active)
same,normalized growth,"S. cerevisiae deletion strains, locus YOR083W, strain WHI5, stronger effect = lower value",0.695 (active)
same,normalized growth,"S. cerevisiae deletion strains, locus YOR106W, strain vam3, stronger effect = lower value",0.27 (active)
same,normalized growth,"S. cerevisiae deletion strains, locus YOR136W, strain idh2, stronger effect = lower value",0.909 (active)
same,normalized growth,"S. cerevisiae deletion strains, locus YOR144C, strain elg1, stronger effect = lower value",0.94
same,normalized growth,"S. cerevisiae deletion strains, locus YOR184W, strain ser1, stronger effect = lower value",0.5 (active)
same,normalized growth,"S. cerevisiae deletion strains, locus YOR231W, strain MKK1, stronger effect = lower value",1.03
same,normalized growth,"S. cerevisiae deletion strains, locus YOR265W, strain rbl2, stronger effect = lower value",0.71 (active)
same,normalized growth,"S. cerevisiae deletion strains, locus YOR270C, strain vph1, stronger effect = lower value",0.306 (active)
same,normalized growth,"S. cerevisiae deletion strains, locus YOR290C, strain snf2, stronger effect = lower value",0.754 (active)
same,normalized growth,"S. cerevisiae deletion strains, locus YOR316C, strain cot1, stronger effect = lower value",0.903 (active)
same,normalized growth,"S. cerevisiae deletion strains, locus YPL051W, strain arl3, stronger effect = lower value",0.439 (active)
same,normalized growth,"S. cerevisiae deletion strains, locus YPL055C, strain LGE1, stronger effect = lower value",0.363 (active)
same,normalized growth,"S. cerevisiae deletion strains, locus YPL078C, strain atp4, stronger effect = lower value",0.845 (active)
same,normalized growth,"S. cerevisiae deletion strains, locus YPL106C, strain sse1, stronger effect = lower value",0.65 (active)
same,normalized growth,"S. cerevisiae deletion strains, locus YPL240C, strain hsp82, stronger effect = lower value",0.81 (active)
same,normalized growth,"S. cerevisiae deletion strains, locus YPL241C, strain CIN2, stronger effect = lower value",0.719 (active)
same,normalized growth,"S. cerevisiae deletion strains, locus YPL256C, strain CLN2, stronger effect = lower value",1.06
same,normalized growth,"S. cerevisiae deletion strains, locus YPR119W, strain clb2, stronger effect = lower value",0.931 (active)
same,normalized growth,"S. cerevisiae deletion strains, locus YPR141C, strain kar3, stronger effect = lower value",0.942
same,normalized growth,"S. cerevisiae deletion strains, locus YPR163C, strain tif3, stronger effect = lower value",0.844 (active)
same,normalized growth,"S. cerevisiae deletion strains, locus YPR167C, strain met16, stronger effect = lower value",0.734 (active)
same,normalized growth,"S. cerevisiae deletion strains, strain wtn01, stronger effect = lower value",0.751 (active)
same,normalized growth,"S. cerevisiae strains, strain wild type, stronger effect = lower value",0.246 (active)
